In PubChem BioAssay AID624297 (National Center for Advancing Translational Sciences (NCATS), 2012):
The campaign covered roughly 340,000 compounds. About 6,200 (1.8%) were called active. Inconclusive results (about 10%) are left out. Calls follow the shape of the dose curve; as a rule, active = well fitted activation curve with a large enough effect; inconclusive = small, poorly fitted or top-dose-only effect; inactive = no such curve, though single readings can be large or run the other way. Many of the other results were omitted from the sample, so actives are more common in it than they were.

Assay: A quantitative high throughput screen for small molecules that induce DNA re-replication in SW480 colon adenocarcinoma cells. Also: nearly all actives have a fitted effect of over 55% in size. As to re-replication activation: % of control where 0% means no effect.
Details: Hoechst DNA content imaging, 48 h; series mostly up to 46.1 µM; re-replication activation: at the top concentration
From the text: H Molecular Libraries Probe Production Network [MLPCN] NIH Chemical Genomics Center [NCGC] MLPCN Grant: Fast Track K99 CA136555 Assay Provider: Melvin DePamphilis, NICHD, NIH Assay Overview Eukaryotic cells normally restrict genome duplication to once per cell division. When this process is aberrant, DNA re-replication occurs when cells reinitiate DNA replication before the first round of replication is complete. DNA re-replication induces the DNA damage response, arrests cell proliferation, and triggers apoptosis. The cell cycle components cyclin A, Cdt-1, Cdc6 and geminin are critical regulators of this process and their misregulation results in DNA re-replication in normal and cancer cells. To identify compounds that induce re-replication in normal cells, an image-based assay was used to measure DNA content of nuclei, as detected by the fluorescent DNA binding dye, Hoechst. Cell nuclei were imaged by a fluorescence scanning plate imager and compounds that induce DNA re-replication were identified by the increase of nuclei with elevated fluorescence intensity
For screening, 250 cells in 5 uL/well were dispensed into black clear 1536-well plates (Aurora) using a solenoid-based dispenser. Following transfer of 23 nL compound or DMSO vehicle by a pin tool, the plates were incubated 48 hr at 37 C and 5% CO2. After addition of 1 uL/well Hoescht stain, the plates were incubated 40 min at 37 C, 5% CO2 and total intensity of fluorescent objects (nuclei) were enumerated by an Acumen Explorer Ex3 (TTP LabTech) fluorescence scanning plate imager (405 nm excitation, 500-530 nm emission). Keywords: NIH Roadmap, MLPCN, MLI, MLSMR, qHTS, NCGC, DNA replication, cancer
Potency is read from the fitted curve at half-maximal effect.

re-replication activation, inactive:
C=CCCC(=O)N1C[C@H]2CON(C)[C@H]2C[C@H]1c1cccc(Nc2ccccc2)c1 -6.4% [at 9.22 µM]
COc1ccc(CNC(=O)COC(=O)C(CCSC)N2C(=O)c3ccccc3C2=O)cc1 (stereo not drawn) 9.91%
COC(=O)COc1cccc2c(=O)n(CC(=O)NCCc3ccc(OC)c(OC)c3)ccc12 0.74%
c1ccc(-n2nnnc2N2CCOCC2)cc1 -0.759%
NC(=O)c1ccc(N2CCCC2)nc1 -1.87%
N#CCCN(C(=O)COC(=O)c1ccc2c(c1)OCCO2)c1ccccc1 -1.2%
CN(Cc1ccc(CNC[C@H]2O[C@@H](n3cnc4c(N)ncnc43)[C@H](O)[C@@H]2O)o1)S(C)(=O)=O -0.482%
CN1CCOC1c1ccc(C2OCCN2C)cc1 (stereo not drawn) 0.917%
O=C(NCCc1ccccc1)c1c[nH]c2ccc(F)cc2c1=O 2.52%
Cn1c(N)c(C(=O)COC(=O)c2ccc3ccccc3c2)c(=O)n(C)c1=O -2.62%
O=c1ccn([C@@H]2O[C@H](CNS(=O)(=O)c3cc4ccccc4s3)[C@@H](O)[C@H]2O)c(=O)[nH]1 -34%
Cc1ccc(CC(=O)Nc2ccc(S(=O)(=O)N3CCOCC3)cc2)cc1C -13.4%
COC(=O)CSC1=C(C#N)C(c2ccccc2OC)C(C(=O)OC)C(=O)N1 (stereo not drawn) 0.322% [at 9.22 µM]
Cc1cc(NC(=O)CSc2nnc(-c3ccco3)n2N)no1 -6.78%
Cc1[nH]n(-c2ccc([N+](=O)[O-])cc2)c(=O)c1C=NCCN1CCN(C(=O)c2ccccc2F)CC1 -4.88%
Cc1ccc(S(=O)(=O)c2c(COC(=O)c3cccc(Cl)c3)c(-c3ccccc3)nn2C)cc1 -8.27%
CC(=O)c1c(OCC(=O)N(C)C2CCCCC2)ccc2c(C)cc(=O)oc12 -0.36%
O=C(Cc1ccc(Cl)c(Cl)c1)Nc1ccc(SC(F)F)cc1 2.53%
Cc1ccc(C(=O)CNc2ccc(F)cc2)cc1 5.96%
COc1ccccc1CNC(=O)c1ccc(Cl)c(S(=O)(=O)N2CCCC2)c1 -7.01%
O=C(Nc1cccc(S(=O)(=O)N2CCOCC2)c1)C12CC3CC(CC(C3)C1)C2 -3.63%
CC(=O)c1cccc(-c2ccc(CN3C(CC(C)C)C(=O)N(Cc4cn(CC5CCCCC5)nn4)CCS3(=O)=O)cc2)c1 (stereo not drawn) -0.514%
Cc1nn(-c2ccc(F)cc2)c(Cl)c1/C=C(/CCC(=O)O)c1nc2ccccc2s1 3.7%
O=C(NCCC(=O)N1O[C@@H]2C=C[C@H]1C2)OCC1c2ccccc2-c2ccccc21 0.0882%
Oc1cccc(CCc2ccccn2)c1 -2.7%
Cc1cc(NC(=O)COC(=O)/C=C/c2ccc(C)o2)no1 -11%
CNN/C(N=Cc1ccc([N+](=O)[O-])s1)=N\S(=O)(=O)c1cc(C)c(Cl)cc1SCc1ccccc1 8.71%
CC(=O)C[C@H](O)CC(=O)[C@@H]1OC(=O)[C@@H](C)C/C=C\Cc2ccccc21 -6.79%
Cc1c(CC(=O)NCCCCCC(=O)O)c(=O)oc2cc3occ(-c4ccccc4)c3cc12 -3.23%
Cc1noc(C)c1C(=O)OC(C)C(=O)Nc1ccc2c(c1)OCO2 (stereo not drawn) -9.61%
Cc1c[n+]([O-])ccc1[N+](=O)[O-] 13.5%
COc1ccc(C(=O)Nc2cccc(/C=C(/CCC(=O)O)c3nc4ccccc4s3)c2)cc1 -7.51%
O=C(COC(=O)c1ccc(F)cc1)Nc1ccc2c(c1)OCO2 -15.1%
O=c1nc(NO)ccn1C1CCCO1 (stereo not drawn) -2.96%
CCCN1C2CCCC1CC(NC(=O)c1cccc(OC)c1)C2 (stereo not drawn) -3.5%
CCCCNCCS(=O)(=O)NCc1ccccc1 2.26%
CCOC(=O)c1sc(NC(=O)COc2ncnc3ccccc23)c(C(=O)OCC)c1C 6.73%
O=C(COc1ccccc1F)NNC(=O)c1cc(Br)ccc1Cl 6.76%

Potency, active:
Cc1cc(-c2ccc(C)c(S(=O)(=O)NCCCN(Cc3ccccc3)C(C)C)c2)on1 18.4 µM
O=c1oc2ccccc2cc1-c1cn(-c2ccccc2)c(=S)[nH]1 9.2 µM
COc1ccc(OC)c2[nH]c(=O)c(CCNC(=O)C(=O)c3c[nH]c4ccccc34)cc12 20.6 µM
COc1ccc(C(=O)N/N=C2\CCS(=O)(=O)c3ccc(F)cc32)cc1OC 10.3 µM
Cc1cc(N/N=C\c2ccc(Br)cc2)nc(-n2nc(C)cc2C)n1 8.2 µM
COc1cc(OC)cc(C(=O)N[C@H](C(=O)Nc2nc3ccccc3[nH]2)C(C)C)c1 0.164 µM
CCCSc1nc2sc3c(c2c(=O)n1-c1ccc(OC)cc1)CCN(C)C3 1.84 µM
COc1ccc2sc(-c3ccc(S(C)(=O)=O)cc3)c(C#Cc3cncn3C)c2c1 5.8 µM
CCCNC(=O)CSc1nc(Cc2ccccc2)nc2ccccc12 9.2 µM
O=C1/C(=C\c2ccc(O)cc2)CCC1CNc1ccc(Cl)cc1 (stereo not drawn) 16.4 µM
